# Measured values taken from publication PMC7862700, “An all-to-all approach to the identification of sequence-specific readers for epigenetic DNA modifications on cytosine”.
# Columns and labels:
# Assay in all cases: DAPPL (digital affinity profiling via proximity ligation, sequencing); 10 mM Tris-HCl pH 7.5, 50 mM NaCl, 1 mM DTT, 4% glycerol, room temperature, 30 min; GST-TFs on glutathione beads, 16-mer random dsDNA library, 0.1% formaldehyde crosslink after washing; high values mean tight binding
# Details in all cases: protein: recombinant; tags: N-terminal GST; dsDNA, one strand shown
# FLI1 = biological target: T1, FLI1 (Homo sapiens, UniProt Q01543 1-452)
# T1 sequence: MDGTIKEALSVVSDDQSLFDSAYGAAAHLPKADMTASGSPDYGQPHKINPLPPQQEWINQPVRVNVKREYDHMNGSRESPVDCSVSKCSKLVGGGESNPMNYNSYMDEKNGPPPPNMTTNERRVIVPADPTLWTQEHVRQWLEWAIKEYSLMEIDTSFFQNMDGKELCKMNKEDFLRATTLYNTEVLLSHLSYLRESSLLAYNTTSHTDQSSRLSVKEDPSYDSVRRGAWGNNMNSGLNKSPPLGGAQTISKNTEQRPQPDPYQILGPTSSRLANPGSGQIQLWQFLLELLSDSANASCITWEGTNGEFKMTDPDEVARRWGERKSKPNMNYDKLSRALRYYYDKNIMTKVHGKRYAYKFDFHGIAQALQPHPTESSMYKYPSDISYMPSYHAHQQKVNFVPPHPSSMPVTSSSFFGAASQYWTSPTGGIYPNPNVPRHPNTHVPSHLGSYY
# How it was run: (§1)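 Beads coated with glutathione captured GST-fused human transcription factors that had been expressed in yeast, and the factors were then given DNA barcodes and pooled with a tag-only sample. The pools were incubated with 200 nmole of a random double-stranded 16-mer DNA library in Tris/NaCl/DTT/glycerol buffer for 30 min at room temperature, washed, crosslinked with 0.1% formaldehyde and proximity-ligated with BsaI/T4 ligase at 37 °C for 1 h. PCR amplification and Illumina NextSeq500 sequencing came last. Binding signal is each hexamer's read frequency for a factor divided by its frequency for the tag-only sample.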
# ELK1 = biological target: T2, ELK1 (Homo sapiens, UniProt P19419 1-428)
# T2 sequence: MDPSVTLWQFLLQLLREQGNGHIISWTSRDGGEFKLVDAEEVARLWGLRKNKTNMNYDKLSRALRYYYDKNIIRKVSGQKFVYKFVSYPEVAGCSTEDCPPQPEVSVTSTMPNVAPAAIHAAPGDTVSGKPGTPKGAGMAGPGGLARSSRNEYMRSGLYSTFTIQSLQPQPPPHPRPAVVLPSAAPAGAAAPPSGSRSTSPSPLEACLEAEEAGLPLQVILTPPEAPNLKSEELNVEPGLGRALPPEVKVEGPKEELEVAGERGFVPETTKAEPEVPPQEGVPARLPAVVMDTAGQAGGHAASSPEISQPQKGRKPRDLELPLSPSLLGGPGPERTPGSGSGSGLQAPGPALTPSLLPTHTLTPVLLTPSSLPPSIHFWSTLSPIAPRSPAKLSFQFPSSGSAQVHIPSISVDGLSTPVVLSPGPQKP
# How it was run: as §1
# GABPA = biological target: T3, GABPA (Homo sapiens, UniProt Q06546 1-454)
# T3 sequence: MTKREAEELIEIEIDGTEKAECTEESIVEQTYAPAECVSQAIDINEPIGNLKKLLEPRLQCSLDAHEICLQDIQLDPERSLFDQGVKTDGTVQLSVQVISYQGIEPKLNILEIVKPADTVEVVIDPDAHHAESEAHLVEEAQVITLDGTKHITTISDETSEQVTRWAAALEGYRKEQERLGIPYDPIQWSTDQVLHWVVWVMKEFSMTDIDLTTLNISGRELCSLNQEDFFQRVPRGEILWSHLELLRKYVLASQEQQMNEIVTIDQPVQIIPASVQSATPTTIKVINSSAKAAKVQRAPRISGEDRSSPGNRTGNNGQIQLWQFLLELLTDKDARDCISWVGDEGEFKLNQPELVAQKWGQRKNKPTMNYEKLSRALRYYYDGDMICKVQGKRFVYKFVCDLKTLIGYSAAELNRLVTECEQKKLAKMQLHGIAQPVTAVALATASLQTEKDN
# How it was run: as §1
# ERG = biological target: T4, ERG (Homo sapiens, UniProt P11308 1-479)
# T4 sequence: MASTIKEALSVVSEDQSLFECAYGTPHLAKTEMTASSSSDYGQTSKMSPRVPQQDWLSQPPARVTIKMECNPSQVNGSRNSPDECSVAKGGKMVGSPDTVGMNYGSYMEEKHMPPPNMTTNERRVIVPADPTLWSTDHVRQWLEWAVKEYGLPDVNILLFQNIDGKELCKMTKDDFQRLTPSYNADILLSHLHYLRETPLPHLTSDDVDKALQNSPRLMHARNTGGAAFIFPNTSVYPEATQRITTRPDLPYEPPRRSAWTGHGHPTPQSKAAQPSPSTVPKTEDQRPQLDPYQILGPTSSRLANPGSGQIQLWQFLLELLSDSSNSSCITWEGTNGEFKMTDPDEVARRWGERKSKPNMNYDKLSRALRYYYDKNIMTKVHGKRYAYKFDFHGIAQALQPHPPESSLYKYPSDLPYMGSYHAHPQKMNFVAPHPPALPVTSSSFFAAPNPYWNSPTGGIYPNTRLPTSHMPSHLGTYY
# How it was run: as §1
# ELF1 = ELF1 (Homo sapiens, UniProt P32519 1-619)
# Sequence of ELF1 (P32519 whole entry): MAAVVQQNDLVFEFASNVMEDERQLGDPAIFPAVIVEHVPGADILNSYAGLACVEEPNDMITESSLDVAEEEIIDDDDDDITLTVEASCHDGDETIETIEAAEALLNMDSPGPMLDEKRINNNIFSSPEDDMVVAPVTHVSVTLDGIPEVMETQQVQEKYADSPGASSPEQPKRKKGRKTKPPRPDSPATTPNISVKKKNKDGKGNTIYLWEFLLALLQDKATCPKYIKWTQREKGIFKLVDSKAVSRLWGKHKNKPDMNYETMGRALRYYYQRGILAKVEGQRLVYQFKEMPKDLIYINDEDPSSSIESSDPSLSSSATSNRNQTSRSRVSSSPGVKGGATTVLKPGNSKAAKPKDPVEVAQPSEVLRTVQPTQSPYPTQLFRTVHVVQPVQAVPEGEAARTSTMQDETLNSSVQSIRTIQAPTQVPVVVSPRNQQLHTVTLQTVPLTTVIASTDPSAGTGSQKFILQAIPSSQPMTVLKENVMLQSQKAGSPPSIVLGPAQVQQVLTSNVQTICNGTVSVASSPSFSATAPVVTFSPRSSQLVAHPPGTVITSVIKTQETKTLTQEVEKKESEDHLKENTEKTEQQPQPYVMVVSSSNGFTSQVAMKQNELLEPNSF
# How it was run: as §1
# EHF = biological target: T5, EHF (Homo sapiens, UniProt Q9NZC4 1-300)
# T5 sequence: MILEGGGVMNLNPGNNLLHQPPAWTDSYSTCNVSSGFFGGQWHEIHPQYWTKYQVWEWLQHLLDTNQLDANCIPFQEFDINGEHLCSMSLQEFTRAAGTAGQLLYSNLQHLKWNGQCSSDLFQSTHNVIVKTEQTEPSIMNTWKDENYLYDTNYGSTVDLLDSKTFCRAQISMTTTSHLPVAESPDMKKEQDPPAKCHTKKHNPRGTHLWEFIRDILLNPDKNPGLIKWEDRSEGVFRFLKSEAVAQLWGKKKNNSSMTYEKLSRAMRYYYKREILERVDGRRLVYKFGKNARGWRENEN
# How it was run: as §1
# SPI1 = SPI1 (Homo sapiens, UniProt P17947 1-270)
# How it was run: as §1
# SPIB = SPIB (Homo sapiens, UniProt Q01892 1-262)
# Sequence of SPIB (Q01892 whole entry): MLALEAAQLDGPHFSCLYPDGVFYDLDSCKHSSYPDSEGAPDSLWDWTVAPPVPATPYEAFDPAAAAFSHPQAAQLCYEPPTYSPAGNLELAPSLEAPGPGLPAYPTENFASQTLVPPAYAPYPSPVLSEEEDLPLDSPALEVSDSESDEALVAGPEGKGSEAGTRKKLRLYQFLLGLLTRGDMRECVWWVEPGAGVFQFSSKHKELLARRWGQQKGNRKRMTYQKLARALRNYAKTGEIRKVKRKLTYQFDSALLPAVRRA
# How it was run: as §1
# FEV = biological target: T6, FEV (Homo sapiens, UniProt Q99581 1-238)
# T6 sequence: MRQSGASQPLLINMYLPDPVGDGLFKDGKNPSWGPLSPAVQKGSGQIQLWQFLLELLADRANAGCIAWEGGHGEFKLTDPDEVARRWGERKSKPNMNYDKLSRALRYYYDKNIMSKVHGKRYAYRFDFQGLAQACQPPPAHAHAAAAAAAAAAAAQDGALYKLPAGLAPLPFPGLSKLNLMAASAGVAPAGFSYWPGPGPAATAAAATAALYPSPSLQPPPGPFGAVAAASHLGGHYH
# How it was run: as §1
# ETV5 = ETV5 (Homo sapiens, UniProt P41161 1-510)
# Sequence of ETV5 (P41161 whole entry): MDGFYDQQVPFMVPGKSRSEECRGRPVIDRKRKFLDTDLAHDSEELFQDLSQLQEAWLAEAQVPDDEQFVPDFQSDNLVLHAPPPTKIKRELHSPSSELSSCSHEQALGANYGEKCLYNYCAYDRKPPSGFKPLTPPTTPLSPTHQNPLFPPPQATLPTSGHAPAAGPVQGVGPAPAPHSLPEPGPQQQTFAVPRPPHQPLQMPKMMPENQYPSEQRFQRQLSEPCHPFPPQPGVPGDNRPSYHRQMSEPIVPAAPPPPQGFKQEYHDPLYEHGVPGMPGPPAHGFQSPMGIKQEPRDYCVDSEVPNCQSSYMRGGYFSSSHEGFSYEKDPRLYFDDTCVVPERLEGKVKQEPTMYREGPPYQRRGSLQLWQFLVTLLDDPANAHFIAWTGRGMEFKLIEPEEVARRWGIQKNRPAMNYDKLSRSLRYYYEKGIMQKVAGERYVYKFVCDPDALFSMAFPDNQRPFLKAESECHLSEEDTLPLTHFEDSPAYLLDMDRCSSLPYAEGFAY
# How it was run: as §1
# SPIC = biological target: T7, SPIC (Homo sapiens, UniProt Q8N5J4 1-248)
# T7 sequence: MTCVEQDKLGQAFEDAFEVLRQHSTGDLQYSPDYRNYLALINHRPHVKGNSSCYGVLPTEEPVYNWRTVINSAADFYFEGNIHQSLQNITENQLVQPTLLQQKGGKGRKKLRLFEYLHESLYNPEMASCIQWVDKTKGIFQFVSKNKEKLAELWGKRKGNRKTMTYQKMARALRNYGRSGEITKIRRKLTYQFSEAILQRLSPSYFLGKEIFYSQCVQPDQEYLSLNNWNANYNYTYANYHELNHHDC
# How it was run: as §1
# ELF4 = ELF4 (Homo sapiens, UniProt Q99607 1-663)
# Sequence of ELF4 (Q99607 whole entry): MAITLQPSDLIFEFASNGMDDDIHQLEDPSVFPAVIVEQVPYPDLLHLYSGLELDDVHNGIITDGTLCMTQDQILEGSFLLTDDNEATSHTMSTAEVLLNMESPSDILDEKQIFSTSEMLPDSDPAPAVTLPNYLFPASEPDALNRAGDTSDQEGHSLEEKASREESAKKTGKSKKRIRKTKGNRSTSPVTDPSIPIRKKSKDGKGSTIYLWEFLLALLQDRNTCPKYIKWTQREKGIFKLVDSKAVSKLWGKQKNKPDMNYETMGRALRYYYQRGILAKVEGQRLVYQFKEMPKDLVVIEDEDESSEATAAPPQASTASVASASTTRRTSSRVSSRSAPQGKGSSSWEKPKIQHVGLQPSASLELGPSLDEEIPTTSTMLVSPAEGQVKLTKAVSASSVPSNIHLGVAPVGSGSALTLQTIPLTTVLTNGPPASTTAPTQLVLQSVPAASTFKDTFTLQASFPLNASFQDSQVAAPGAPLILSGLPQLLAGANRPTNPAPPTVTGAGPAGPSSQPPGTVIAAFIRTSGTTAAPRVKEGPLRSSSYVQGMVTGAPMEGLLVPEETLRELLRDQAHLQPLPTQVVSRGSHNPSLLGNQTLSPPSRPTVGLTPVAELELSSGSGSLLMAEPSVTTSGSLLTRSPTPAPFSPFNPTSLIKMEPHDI
# How it was run: as §1
# ELK4 = biological target: T8, ELK4 (Homo sapiens, UniProt P28324-2 1-405)
# T8 sequence: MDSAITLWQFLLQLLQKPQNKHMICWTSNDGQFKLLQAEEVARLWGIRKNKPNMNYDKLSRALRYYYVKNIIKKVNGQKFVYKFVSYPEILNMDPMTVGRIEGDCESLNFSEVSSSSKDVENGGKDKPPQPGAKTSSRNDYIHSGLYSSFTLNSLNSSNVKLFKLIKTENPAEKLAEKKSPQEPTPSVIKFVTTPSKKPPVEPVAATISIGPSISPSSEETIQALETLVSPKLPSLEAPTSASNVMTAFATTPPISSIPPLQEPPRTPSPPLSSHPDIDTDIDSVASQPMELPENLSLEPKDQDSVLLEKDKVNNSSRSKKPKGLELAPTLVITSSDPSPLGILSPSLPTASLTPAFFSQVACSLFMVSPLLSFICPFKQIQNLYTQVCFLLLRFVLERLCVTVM
# How it was run: as §1
# ETV2 = biological target: T9, ETV2 (Homo sapiens, UniProt O00321 1-342)
# T9 sequence: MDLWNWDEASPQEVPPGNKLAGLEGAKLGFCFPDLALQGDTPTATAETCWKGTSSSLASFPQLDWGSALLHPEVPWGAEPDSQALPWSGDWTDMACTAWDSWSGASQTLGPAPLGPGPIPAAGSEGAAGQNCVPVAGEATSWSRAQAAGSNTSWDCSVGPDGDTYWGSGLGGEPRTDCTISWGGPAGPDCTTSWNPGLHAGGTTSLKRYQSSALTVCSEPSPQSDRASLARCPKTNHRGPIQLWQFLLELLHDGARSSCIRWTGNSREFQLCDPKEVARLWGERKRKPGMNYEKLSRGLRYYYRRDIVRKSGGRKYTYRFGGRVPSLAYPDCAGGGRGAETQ
# How it was run: as §1
# ELF3 = biological target: T10, ELF3 (Homo sapiens, UniProt P78545 1-371)
# T10 sequence: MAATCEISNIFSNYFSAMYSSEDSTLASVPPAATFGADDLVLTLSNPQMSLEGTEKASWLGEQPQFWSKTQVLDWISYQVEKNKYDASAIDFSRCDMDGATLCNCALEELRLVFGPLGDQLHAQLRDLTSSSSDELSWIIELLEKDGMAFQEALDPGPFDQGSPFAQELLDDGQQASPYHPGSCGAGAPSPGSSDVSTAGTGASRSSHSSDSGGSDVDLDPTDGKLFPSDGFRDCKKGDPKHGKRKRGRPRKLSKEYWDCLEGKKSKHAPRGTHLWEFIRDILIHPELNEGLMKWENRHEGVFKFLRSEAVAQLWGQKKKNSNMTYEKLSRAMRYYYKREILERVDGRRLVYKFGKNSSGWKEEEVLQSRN
# How it was run: as §1
# ETV1 = ETV1 (Homo sapiens, UniProt P50549 1-477)
# Sequence of ETV1 (P50549 whole entry): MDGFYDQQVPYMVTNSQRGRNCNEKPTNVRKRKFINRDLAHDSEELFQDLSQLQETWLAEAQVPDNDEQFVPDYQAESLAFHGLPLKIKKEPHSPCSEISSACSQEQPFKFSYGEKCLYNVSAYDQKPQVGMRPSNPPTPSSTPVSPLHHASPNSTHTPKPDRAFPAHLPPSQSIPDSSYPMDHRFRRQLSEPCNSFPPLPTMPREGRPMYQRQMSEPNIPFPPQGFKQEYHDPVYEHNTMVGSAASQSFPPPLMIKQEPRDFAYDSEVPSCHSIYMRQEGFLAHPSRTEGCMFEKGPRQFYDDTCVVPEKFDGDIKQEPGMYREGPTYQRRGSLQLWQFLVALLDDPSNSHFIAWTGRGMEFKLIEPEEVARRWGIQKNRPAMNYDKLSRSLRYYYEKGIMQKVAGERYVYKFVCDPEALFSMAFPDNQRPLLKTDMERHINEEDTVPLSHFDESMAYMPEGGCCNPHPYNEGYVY
# How it was run: as §1
# ELK3 = biological target: T11, ELK3 (Homo sapiens, UniProt P41970 1-407)
# T11 sequence: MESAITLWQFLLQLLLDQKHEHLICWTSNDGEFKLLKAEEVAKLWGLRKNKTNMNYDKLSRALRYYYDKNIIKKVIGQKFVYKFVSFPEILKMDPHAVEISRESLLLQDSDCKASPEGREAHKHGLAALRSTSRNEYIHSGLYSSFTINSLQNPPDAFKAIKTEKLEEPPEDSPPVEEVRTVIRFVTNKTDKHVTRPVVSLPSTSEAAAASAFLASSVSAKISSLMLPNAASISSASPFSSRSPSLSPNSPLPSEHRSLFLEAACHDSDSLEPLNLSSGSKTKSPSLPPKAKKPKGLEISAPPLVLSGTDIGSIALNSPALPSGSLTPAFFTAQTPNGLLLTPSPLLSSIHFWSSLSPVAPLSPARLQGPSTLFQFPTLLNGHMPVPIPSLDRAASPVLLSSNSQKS
# How it was run: as §1
Sequence,binding signal (FLI1),binding signal (ELK1),binding signal (GABPA),binding signal (ERG),binding signal (ELF1),binding signal (EHF),binding signal (SPI1),binding signal (SPIB),binding signal (FEV),binding signal (ETV5),binding signal (SPIC),binding signal (ELF4),binding signal (ELK4),binding signal (ETV2),binding signal (ELF3),binding signal (ETV1),binding signal (ELK3)
CCCTGT,"1.18 fold enrichment (6-mer frequency, TF over GST control)","1.02 fold enrichment (6-mer frequency, TF over GST control)","1.2 fold enrichment (6-mer frequency, TF over GST control)","1.21 fold enrichment (6-mer frequency, TF over GST control)","1.17 fold enrichment (6-mer frequency, TF over GST control)","1.09 fold enrichment (6-mer frequency, TF over GST control)","1.07 fold enrichment (6-mer frequency, TF over GST control)","1.12 fold enrichment (6-mer frequency, TF over GST control)","1.04 fold enrichment (6-mer frequency, TF over GST control)","1.11 fold enrichment (6-mer frequency, TF over GST control)","1.2 fold enrichment (6-mer frequency, TF over GST control)","1.11 fold enrichment (6-mer frequency, TF over GST control)","1.25 fold enrichment (6-mer frequency, TF over GST control)","1.03 fold enrichment (6-mer frequency, TF over GST control)","1.08 fold enrichment (6-mer frequency, TF over GST control)","1.06 fold enrichment (6-mer frequency, TF over GST control)",
TGCCAT,"1.11 fold enrichment (6-mer frequency, TF over GST control)","1.06 fold enrichment (6-mer frequency, TF over GST control)","1.26 fold enrichment (6-mer frequency, TF over GST control)","1.21 fold enrichment (6-mer frequency, TF over GST control)","1.1 fold enrichment (6-mer frequency, TF over GST control)","1.21 fold enrichment (6-mer frequency, TF over GST control)","1.17 fold enrichment (6-mer frequency, TF over GST control)","1.16 fold enrichment (6-mer frequency, TF over GST control)","1.07 fold enrichment (6-mer frequency, TF over GST control)","1.03 fold enrichment (6-mer frequency, TF over GST control)","1.12 fold enrichment (6-mer frequency, TF over GST control)","1.1 fold enrichment (6-mer frequency, TF over GST control)","1.11 fold enrichment (6-mer frequency, TF over GST control)","1.14 fold enrichment (6-mer frequency, TF over GST control)","1.08 fold enrichment (6-mer frequency, TF over GST control)","1.17 fold enrichment (6-mer frequency, TF over GST control)","1.12 fold enrichment (6-mer frequency, TF over GST control)"
